# m5-HT2A agonist: mouse Htr2a agonists via beta-arrestin recruitment, primary screen, cell-based, luminescence; activation, % at 7.6 µM; CHO-K1 mHTR2A beta-arrestin complementation; percent of 30 µM serotonin response; 360,000 compounds, 0.66% hits;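 active = activation above a run cutoff, the mean activation of all tested compounds plus 3 SD, cut at about 14% in these data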;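 note: 0% = plate median of compound wells and 100% = 30 µM serotonin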
# MOR-DOR ag-1: agonists of OPRM1-OPRD1 heterodimerization, primary screen, cell-based, luminescence. Mu-type opioid receptor (Homo sapiens) + Delta-type opioid receptor (Homo sapiens), …. cells. activation, % at 9.3 µM. 340,000 compounds, 0.3% hits;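 note: 0% = vehicle-treated cells and 100% = reference agonist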
# HTR5A ag: HTR5A agonists in luminescence cell assay, primary screen, counter-screen for OPRM1-OPRD1 heterodimer agonist project, full-deck HTS; 5-hydroxytryptamine receptor 5A (Homo sapiens), P47898; cell-based; activation, % at 9.3 µM; 340,000 compounds, 0.61% hits; in the data active = activation mostly above about 9.5%, no sharp cut-off; inactive = mostly below about 7.6%;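 note: 0% = cells with vehicle only and 100% = reference agonist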
# Target sequence (P47898 whole entry, looked up): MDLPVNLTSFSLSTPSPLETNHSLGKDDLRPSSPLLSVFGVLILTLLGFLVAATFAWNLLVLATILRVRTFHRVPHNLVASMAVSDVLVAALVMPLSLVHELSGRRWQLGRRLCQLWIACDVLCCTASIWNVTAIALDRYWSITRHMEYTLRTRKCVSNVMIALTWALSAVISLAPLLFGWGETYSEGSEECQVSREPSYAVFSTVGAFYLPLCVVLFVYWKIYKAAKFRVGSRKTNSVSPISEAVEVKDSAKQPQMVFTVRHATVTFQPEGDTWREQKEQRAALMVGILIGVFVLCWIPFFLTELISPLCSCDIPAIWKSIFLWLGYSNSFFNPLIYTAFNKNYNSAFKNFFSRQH
# HTR5A inv ag: HTR5A inverse agonists in luminescence cell assay, primary screen, counter-screen for OPRM1-OPRD1 heterodimer inverse agonist project, full-deck HTS; inhibition, % at 9.3 µM; HTR5A cell line, inverse agonism; 340,000 compounds, 0.083% hits; 5-hydroxytryptamine receptor 5A (Homo sapiens), P47898; AID 504634, 2011; in the data active = inhibition mostly above about 23%, no sharp cut-off; inactive = mostly below about 18%;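 note: 0% = cells with DMSO and 100% = no-cell wells with DMSO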
# MOR-DOR inv ag: inverse agonists of MOR-DOR heterodimerization, primary screen, cell-based, luminescence; Mu-type opioid receptor (Homo sapiens) + Delta-type opioid receptor (Homo sapiens), …; cell-based MOR-DOR heterodimer luminescence, inverse agonism; inhibition, % at 9.3 µM; 340,000 compounds, 0.21% hits; in the data active = inhibition above about 22%, passing the limit was not always enough;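 note: 0% = cells with DMSO and 100% = wells without cells with DMSO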
# MOR-DOR ag-2: OPRM1-OPRD1 heterodimerization promoters, counter-screen for HTR5A agonist project, cell-based, luminescence. activation, % at 9.3 µM. U2OS counter-screen cells, complementation luminescence, 3 h. AID 504913, 2011. shares compounds with HTR5A ag. 800 compounds, 13% hits
# HTR5A ag confirm: HTR5A agonists, retest of hits, confirmation, cell-based, luminescence; shares compounds with HTR5A ag; HTR5A agonist cell assay; activation, % at 9.3 µM; 800 compounds, 17% hits; in the data active = activation above about 17%;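 note: 0% = cells with vehicle only and 100% = full reference agonist response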
# Active calls of the source: *; x = no result given. The list is not random: actives were taken first. Their share in the collection is about 1.6%. Cut-off read from the data, not from the text of the source, unless noted: active = activation above about 18%; inactive = the rest.
SMILES,m5-HT2A agonist,MOR-DOR ag-1,HTR5A ag,HTR5A inv ag,MOR-DOR inv ag,MOR-DOR ag-2,HTR5A ag confirm
S=C(NC1CC1)N1CCCc2ccccc21,-2.4,2.0,-2.4,6.2,-8.1,x,x
N/C(=N\OC(=O)c1ccc2ccccc2c1)c1ccccn1,2.6,4.2,16.2*,-42.3,-21.6,-0.6,-1.1
CC(=O)CCn1cnc([N+](=O)[O-])n1,-1.0,-1.8,14.6*,0.9,9.1,60.2*,-0.5
O=C(CN1CCN(Cc2ccc(F)cc2Cl)C1=O)NCCc1ccccc1,-4.5,-0.8,15.6*,-45.6,4.8,8.7,2.9
COc1ccc(Cl)cc1N(CC(=O)NCCSc1ccccn1)S(=O)(=O)c1ccccc1,-4.4,1.0,16.5*,-49.1,-8.4,0.7,17.6*
CCOc1ccc(S(=O)(=O)NCCCN2CCOCC2)cc1,1.4,-0.6,6.6,-8.4,3.2,x,x
CCC1Oc2ccccc2N(CC(=O)NC2CCCCC2)C1=O (stereo not drawn),5.2,-1.3,3.5,-15.4,9.2,x,x
O=C1CCc2cc(S(=O)(=O)Nc3cccc(Cl)c3)ccc2N1,-2.1,x,x,x,x,x,x
Cc1cccc2sc(NNC(=O)c3ccc(S(=O)(=O)N4CCCC(C)C4)cc3)nc12 (stereo not drawn),5.2,12.7,16.7*,-41.6,-74.8,8.1,2.6
COc1ccc(NS(=O)(=O)c2cc(NC(=O)C3=NN(c4ccccc4)C(=O)CC3)ccc2OC)cc1,4.5,-0.7,0.3,-0.6,2.8,x,x
CC(OC(=O)c1ccco1)C(=O)Nc1ccc(C(F)(F)F)cc1 (stereo not drawn),-1.2,-1.1,19.8*,-48.8,4.7,3.0,-3.6
CCCc1cc(=O)n2nc(N3CCC(C(=O)Nc4cccc(C(C)=O)c4)CC3)sc2n1,8.7,-2.2,16.8*,8.3,11.1,17.6,-0.2
O=C(Cn1cnc2c(nnn2-c2ccccc2)c1=O)N1CCOCC1,-1.0,-1.7,27.7*,-155.8,10.2,6.4,8.1
O=c1oc2ccccc2nc1/C=C(\O)c1ccccc1,2.0,x,x,x,x,x,x
NC(=O)C1=C(N=C2CCCCC2)CCCC1,-2.1,-2.9,17.6*,-68.6,15.0,0.3,5.9
O=C(CSC1=NCCN1)Nc1cccc(C(F)(F)F)c1,-3.0,-1.7,22.9*,-57.0,7.6,23.5*,5.1
Cc1cc(C(=O)CSc2ncnc3ccccc23)c(C)n1C1CC1,2.8,-1.8,1.8,-15.0,7.2,x,x
CC(NC(=O)c1ccco1)c1ccc2c(c1)OCCO2 (stereo not drawn),2.1,-0.1,15.4*,-14.3,0.3,1.9,-2.9
COc1ccc(C(=O)O/N=C(\N)Cc2ccc(Cl)cc2)cc1OC,-4.2,10.0,25.2*,-10.5,-59.3,6.6,6.3
O=C(CN1CCCCC1)n1c2ccccc2c2ccccc21,0.8,2.4,24.1*,-62.5,-11.7,12.9,3.6
O=C(O)/C=C/C(=O)Nc1ccc(C2(c3ccc(NC(=O)/C=C/C(=O)O)cc3)c3ccccc3-c3ccccc32)cc1,-0.4,1.9,26.4*,-100.1,-9.5,3.5,-0.7
CCCCCCCCCCOC(=O)Cn1c(COc2ccccc2)[n+](C)c2ccccc21,-6.7,9.9,15.2*,-59.8,-54.7,15.3,9.8
CCN(CC)CCNCc1cc(Br)ccc1OCC(=O)NCc1ccccc1,3.3,-0.8,4.7,-11.6,4.2,x,x
COc1ccc(Cn2c(C)nc3oc4cc(OC)ccc4c(=O)c3c2=O)cc1,1.4,-1.8,16.2*,-19.5,9.6,327.2*,3.3
Cc1nc(-c2ccc(C#N)cc2)cs1,6.3,0.7,15.1*,-13.0,-3.6,13.5,3.7
SMILES,m5-HT2A agonist,MOR-DOR ag-1,HTR5A ag,HTR5A inv ag,MOR-DOR inv ag,MOR-DOR ag-2,HTR5A ag confirm
CC1(C(=O)NS(=O)(=O)c2ccc(F)cc2F)CCN1C(=O)c1ccccc1 (stereo not drawn),13.5,x,x,x,x,x,x
COc1ccc2c(c1)Cc1sc(NC(C)=O)nc1-2,1.8,-2.4,15.2*,-36.3,11.6,1.2,6.2
CCOC(=O)C1(CCc2ccccc2)CCN(Cc2ccccn2)CC1,0.9,5.0,-1.2,3.2,-28.4,x,x
CSCCC(NC(=O)c1ccccc1Cl)C(=O)NCCc1ccccn1 (stereo not drawn),0.6,-0.1,-2.9,7.1,0.3,x,x
N/C(=N\OC(=O)c1ccc(Cl)cc1[N+](=O)[O-])c1ccccn1,9.8,10.9,25.6*,-2.4,-54.4,-0.2,-5.5
COc1ccccc1/C=C/C=C(\C#N)C(=O)NC(C)c1ccccc1 (stereo not drawn),-6.5,4.4,2.5,-7.3,-35.3,x,x
Cc1cc(C)c(S(=O)(=O)NCCc2cc3ccc(C)c(C)c3[nH]c2=O)c(C)c1,-10.7,1.6,16.8*,-18.5,-8.2,2.1,-0.9
CCOc1ccc(NC(=O)Nc2ccc3c(c2)N(C)C(=O)CS3)cc1,-1.3,1.5,3.0,-8.9,-7.8,x,x
COc1ccccc1NCC(=O)N/N=C/c1sccc1C,0.6,3.0,26.2*,-73.5,-16.0,1.8,6.0
Cc1ccc(-c2nnc(SCC(=O)N/N=C/c3ccccc3C(=O)O)n2-c2ccc(C)cc2)cc1,-0.8,0.6,8.1,-22.1,-3.1,x,x
CCn1nc(C)c(/C=N/NC(=O)c2ccoc2C)c1C,-3.3,1.1,18.1*,-53.3,-6.3,5.7,11.8
OCCC1CN(Cc2cccn2-c2ccccn2)CCN1C1CCCCC1 (stereo not drawn),-2.7,-0.6,0.2,0.3,2.8,x,x
CCCCCCCCCCOC(=O)Cn1c(COc2ccc(OC)cc2)[n+](C)c2ccccc21,2.5,12.1,12.4*,-45.5,-61.8,-2.5,-1.0
Brc1ccc(NCc2cccc3ccccc23)nc1,-3.2,3.2,-2.3,21.6,-16.5,x,x
CC(C)C(=O)N1CCC1(C)C(=O)Nc1cccc(Oc2ccccc2)c1 (stereo not drawn),1.7,x,x,x,x,x,x
CNC(=O)CCCCC(=O)N/N=C/c1ccc(Cl)cc1Cl,1.9,-0.7,15.3*,-9.8,3.5,31.1*,-2.1
COc1ccc(N(CC(=O)Nc2ccc(C)c(C)c2)S(=O)(=O)c2c(C)noc2C)cc1,-8.3,3.5,-6.2,6.2,-19.0,x,x
CCCn1c(SCC(=O)c2ccc3c(c2)NC(=O)CO3)nc2ccccc21,8.4,4.7,2.3,-16.7,-34.0,x,x

# High-throughput results: PubChem, The Scripps Research Institute Molecular Screening Center
